Measurements as given in PubChem BioAssay (EPA / NIEHS).
Inconclusive results are not listed. Active and inactive are the calls of the source. How the source made its calls, unless noted: active means hit-call score of the fitted dose curve at least 0.9, where 1 is the maximum; inactive means score below 0.9.

System: not listed separately
Assay: CCTE_Mundy_HCI_iCellGluta_NOG_NeuriteCount: CCTE's Neurite Outgrowth Assay in iCellGluta cells for Neurite Count, Mundy Lab (AID 2284342; active means hit-call score of the fitted dose curve at least 0.9, where 1 is the maximum;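 further: chemical exposure about 48 hours starting 2 hours after plating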)

**Q.** For Nc1ncn([C@@H]2O[C@H](CO)[C@@H](O)[C@H]2O)c(=O)n1, which outcome is on record?
**A.** inactive

**Q.** With N[C@H]1C(O)O[C@H](CO)[C@H](O)[C@@H]1O (stereo partly specified) as the compound, how does the outcome read?
**A.** inactive

**Q.** Which outcome does the source give for CC1(C)S[C@@H]2[C@H](NC(=O)COc3ccccc3)C(=O)N2[C@H]1C(=O)O here?
**A.** inactive

System: SERPINA7 (gene 6906)
Assay: CCTE_GLTED_hTBG: CCTE's human Thyroxine-binding Globulin (TBG) Inhibition Assay, Great Lakes Toxicology and Ecology Division (GLTED) Lab (AID 2284343; active means hit-call score of the fitted dose curve at least 0.9, where 1 is the maximum;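 further: active chemicals lower fluorescence versus DMSO baseline by displacing probe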)
Method in brief: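 Steps: combine TBG with chemical; incubate 2 hours so that disruptors release ANSA; record fluorescence (380 ex, 475 em). Loss of signal was fitted against DMSO controls.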

**Q.** With CCOC(=O)Cc1cccc2ccccc12 as the compound, how does the AC50 read?
**A.** 13.4 µM (active)

**Q.** Which AC50 does the source give for O=c1cc(-c2ccccc2)oc2ccccc12 here?
**A.** 18.5 µM (active)

**Q.** With O=C(C=Cc1ccccc1)OCc1ccccc1 as the compound, how does the AC50 read?
**A.** 25.7 µM (active)

**Q.** Which AC50 does the source give for CCCCCCCC/C=C\CCCCCCCC(=O)O here?
**A.** 8.56 µM (active)

**Q.** For CC1=NN(c2cc(S(=O)(=O)O)ccc2Cl)C(=O)C1N=Nc1ccccc1 (stereo unspecified), which outcome is on record?
**A.** inactive

**Q.** For Oc1ccc(Cl)cc1Cc1cc(Cl)ccc1O, which AC50 is on record?
**A.** 0.072 µM (active)

**Q.** For CCCCC(CC)CCC(CC(C)C)OS(=O)(=O)O (stereo unspecified), which AC50 is on record?
**A.** 11.1 µM (active)

**Q.** Which AC50 does the source give for CC(C)(C)c1ccc(OC(=O)c2ccccc2O)cc1 here?
**A.** 1.69 µM (active)

**Q.** With CCCCCCCCCCCCCOP(=O)(O)O as the compound, how does the AC50 read?
**A.** 2.24 µM (active)

**Q.** Which AC50 does the source give for Cc1ccc(C(C)c2ccc(C)c(C)c2)cc1C here?
**A.** 1.8 µM (active)

**Q.** For CN(C)c1ccc(N=Nc2ccccc2C(=O)O)cc1, which AC50 is on record?
**A.** 25.6 µM (active)

System: not listed separately
Assay: CCTE_Padilla_ZF_Score.Craniofacial: CCTE's 144 Hour Post-fertilization zebrafish Assay Score for Craniofacial Malformation, Padilla Lab (AID 2284405)
Method in brief: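 Craniofacial defects were scored at 6 dpf by two blinded observers using stereomicroscopy. Exposure of wild-type embryos began at 6–8 hpf in sealed wells of 10% Hanks' solution at 26C, with chemical removed by rinsing at 5 dpf.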

**Q.** Which outcome does the source give for CC=CC(F)(F)C(F)(F)C(F)(F)F here?
**A.** inactive

**Q.** Which outcome does the source give for CCOC(F)(F)C(F)(F)C(F)(F)C(F)(F)F here?
**A.** inactive

**Q.** For FC(F)=C(F)OC(F)(F)C(F)(F)C(F)(F)F, which outcome is on record?
**A.** inactive

System: not listed separately
Assay: CCTE_Padilla_ZF_Score.Edema: CCTE's 144 Hour Post-fertilization zebrafish Assay Score for Edema Malformation, Padilla Lab (AID 2284406)
Method in brief: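 Edema scored at 6 dpf by two blinded observers under a stereo microscope, in single outbred wild-type larvae exposed from 6-8 hpf in sealed wells (Hanks', 26C, 14:10 h light) and chemical-free after a 5 dpf rinse.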

**Q.** For CC=CC(F)(F)C(F)(F)C(F)(F)F, which outcome is on record?
**A.** inactive

**Q.** With CCOC(F)(F)C(F)(F)C(F)(F)C(F)(F)F as the compound, how does the outcome read?
**A.** inactive

**Q.** Which outcome does the source give for FC(F)=C(F)OC(F)(F)C(F)(F)C(F)(F)F here?
**A.** inactive

System: not listed separately
Assay: CCTE_Padilla_ZF_Score.Spine: CCTE's 144 Hour Post-fertilization zebrafish Assay Score for Spine Malformation, Padilla Lab (AID 2284407)
Method in brief: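 Spine malformation scored at 6 dpf by two independent blinded observers under stereomicroscope, after static sealed exposure from 6–8 hpf at 26C in Hanks' solution with rinse on 5 dpf. Positive-direction fit against DMSO control.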

**Q.** Which outcome does the source give for CC=CC(F)(F)C(F)(F)C(F)(F)F here?
**A.** inactive

**Q.** For CCOC(F)(F)C(F)(F)C(F)(F)C(F)(F)F, which outcome is on record?
**A.** inactive

**Q.** Which outcome does the source give for FC(F)=C(F)OC(F)(F)C(F)(F)C(F)(F)F here?
**A.** inactive

System: not listed separately
Assay: CCTE_Padilla_ZF_Score.Swim_bladder: CCTE's 144 Hour Post-fertilization zebrafish Assay Score for Swim Bladder Malformation, Padilla Lab (AID 2284408)
Method in brief: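 Swim bladder inflation scored at 6 dpf by two blinded observers under a stereo microscope. Exposure ran from 6–8 hpf in sealed wells of 10% Hanks' at 26C, with rinsing at 5 dpf; DMSO served as baseline.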

**Q.** With CC=CC(F)(F)C(F)(F)C(F)(F)F as the compound, how does the outcome read?
**A.** inactive

**Q.** With CCOC(F)(F)C(F)(F)C(F)(F)C(F)(F)F as the compound, how does the outcome read?
**A.** inactive

**Q.** For FC(F)=C(F)OC(F)(F)C(F)(F)C(F)(F)F, which outcome is on record?
**A.** inactive

System: not listed separately
Assay: CCTE_Padilla_ZF_Score.Position: CCTE's 144 Hour Post-fertilization zebrafish Assay Score for Position, Padilla Lab (AID 2284409)
Method in brief: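 Wild-type zebrafish embryos (with chorions) exposed singly from 6–8 hpf in sealed wells of Hanks' solution at 26C, rinsed at 5 dpf. At 6 dpf, blinded assessors scored abnormal water-column position by brightfield stereomicroscopy, relative to DMSO.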

**Q.** Which outcome does the source give for CC=CC(F)(F)C(F)(F)C(F)(F)F here?
**A.** inactive

**Q.** With CCOC(F)(F)C(F)(F)C(F)(F)C(F)(F)F as the compound, how does the outcome read?
**A.** inactive

**Q.** Which outcome does the source give for FC(F)=C(F)OC(F)(F)C(F)(F)C(F)(F)F here?
**A.** inactive

System: not listed separately
Assay: CCTE_Padilla_ZF_Score.Living: CCTE's 144 Hour Post-fertilization zebrafish Assay Score for Viability, Padilla Lab (AID 2284410);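 further: larval death at 6 dpf judged by absent heartbeat or coagulation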
Method in brief: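 Mortality at 6 dpf, judged as absent heartbeat or coagulation by two blinded observers, after sealed static exposure beginning at 6–8 hpf at 26C. Larvae were rinsed free of chemical at 5 dpf, and activity was fitted relative to DMSO.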

**Q.** Which outcome does the source give for CC=CC(F)(F)C(F)(F)C(F)(F)F here?
**A.** inactive

**Q.** For CCOC(F)(F)C(F)(F)C(F)(F)C(F)(F)F, which outcome is on record?
**A.** inactive

**Q.** For FC(F)=C(F)OC(F)(F)C(F)(F)C(F)(F)F, which outcome is on record?
**A.** inactive

System: not listed separately
Assay: CCTE_Padilla_ZF_Score.General: CCTE's 144 Hour Post-fertilization zebrafish Assay Score for General Malformation, Padilla Lab (AID 2284411)
Method in brief: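 Malformation, death and hatching were scored at 6 dpf by two blinded observers under a stereo microscope. Embryos were dosed singly from 6-8 hpf in sealed plates of 10% Hanks' at 26C and rinsed on 5 dpf; DMSO baseline.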

**Q.** For CC=CC(F)(F)C(F)(F)C(F)(F)F, which outcome is on record?
**A.** inactive

**Q.** With CCOC(F)(F)C(F)(F)C(F)(F)C(F)(F)F as the compound, how does the outcome read?
**A.** inactive

**Q.** Which AC50 does the source give for C#CC1(O)CC[C@H]2[C@@H]3CCC4=CCCC[C@@H]4[C@H]3CC[C@@]21C (stereo partly specified) here?
**A.** 2.31 µM (active)

**Q.** For COCc1c(C(C)C)nc(C(C)C)c(/C=C/[C@@H](O)C[C@@H](O)CC(=O)O)c1-c1ccc(F)cc1, which outcome is on record?
**A.** inactive

**Q.** Which outcome does the source give for CCCCCCCCCCCCCCCC[N+](C)(C)CC here?
**A.** inactive

**Q.** With C=CCOCC(O)CCl (stereo unspecified) as the compound, how does the outcome read?
**A.** inactive

**Q.** Which outcome does the source give for c1ccc2c(c1)ccc1cc3c(ccc4ccccc43)cc12 here?
**A.** inactive

**Q.** Which outcome does the source give for CCCCCCCCc1ccc(Nc2ccc(CCCCCCCC)cc2)cc1 here?
**A.** inactive

**Q.** For CCCCC/C=C\C/C=C\CCCCCCCC(=O)OC, which outcome is on record?
**A.** inactive

**Q.** For CCCCC(CC)COC(=O)c1ccccc1O (stereo unspecified), which outcome is on record?
**A.** inactive

**Q.** Which AC50 does the source give for S=C(NC1CCCCC1)NC1CCCCC1 here?
**A.** 25.5 µM (active)

**Q.** Which outcome does the source give for O=Nc1ccc(O)cc1 here?
**A.** inactive

**Q.** For FC(F)=C(F)OC(F)(F)C(F)(F)C(F)(F)F, which outcome is on record?
**A.** inactive

**Q.** For CCCCCCCCCCc1ccccc1, which outcome is on record?
**A.** inactive

System: not listed separately
Assay: CCTE_Padilla_ZF_Score.Tail: CCTE's 144 Hour Post-fertilization zebrafish Assay Score for Tail Malformation, Padilla Lab (AID 2284414)
Method in brief: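 Tail malformations were scored at 6 dpf by two blinded assessors under a stereo microscope. Chorionated embryos had been exposed from 6-8 hpf in sealed wells of 10% Hanks' at 26 C, then rinsed free of chemical at 5 dpf.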

**Q.** Which outcome does the source give for CC=CC(F)(F)C(F)(F)C(F)(F)F here?
**A.** inactive

**Q.** Which outcome does the source give for CCOC(F)(F)C(F)(F)C(F)(F)C(F)(F)F here?
**A.** inactive

**Q.** Which outcome does the source give for FC(F)=C(F)OC(F)(F)C(F)(F)C(F)(F)F here?
**A.** inactive

System: not listed separately
Assay: CCTE_Padilla_ZF_Score.Blood_pooling: CCTE's 144 Hour Post-fertilization zebrafish Assay Score for Blood Pooling, Padilla Lab (AID 2284415)
Method in brief: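 Blood pooling was scored at 6 dpf under a stereo microscope by two blinded assessors, fitted upward against DMSO. Single embryos were dosed at 6–8 hpf in 10% Hanks', kept sealed at 26C (14:10 h cycle) and rinsed at 5 dpf.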

**Q.** For CC=CC(F)(F)C(F)(F)C(F)(F)F, which outcome is on record?
**A.** inactive

**Q.** Which outcome does the source give for CCOC(F)(F)C(F)(F)C(F)(F)C(F)(F)F here?
**A.** inactive

**Q.** Which outcome does the source give for FC(F)=C(F)OC(F)(F)C(F)(F)C(F)(F)F here?
**A.** inactive

System: not listed separately
Assay: CCTE_Padilla_ZF_Score.Any: CCTE's 144 Hour Post-fertilization zebrafish Assay Score for Any Mortality or Malformation, Padilla Lab (AID 2284416)
Method in brief: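 Wild-type zebrafish embryos with chorions, one per well in 10% Hanks' from 6–8 hpf, dosed in sealed plates at 26 C, 14:10 h light:dark; rinsed at 5 dpf; blinded scoring at 6 dpf for death or malformation, versus DMSO.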

**Q.** With CC=CC(F)(F)C(F)(F)C(F)(F)F as the compound, how does the outcome read?
**A.** inactive

**Q.** For CCOC(F)(F)C(F)(F)C(F)(F)C(F)(F)F, which outcome is on record?
**A.** inactive

**Q.** For FC(F)=C(F)OC(F)(F)C(F)(F)C(F)(F)F, which outcome is on record?
**A.** inactive

System: TTR (gene 7276)
Assay: CCTE_GLTED_hTTR_0.125uM: CCTE's human Transthyretin (hTTR) Inhibition Assay, with 0.125uM TTR, Great Lakes Toxicology and Ecology Division (GLTED) Lab (AID 2284431);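 further: hits lower the fluorescence signal relative to DMSO baseline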
Method in brief: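 Cell-free displacement of ANSA probe from 0.125uM TTR after 2 h incubation with chemical. Fluorescence read at 380 nm excitation/475 nm emission; loss of signal relative to DMSO indicates T4-site displacement.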

**Q.** For O=c1cc(-c2ccccc2)oc2ccccc12, which AC50 is on record?
**A.** 10.8 µM (active)

**Q.** Which AC50 does the source give for O=S1(=O)OC(c2ccc(O)cc2)(c2ccc(O)cc2)c2ccccc21 here?
**A.** 3.34 µM (active)

**Q.** For CCCCCCCC/C=C\CCCCCCCC(=O)O, which AC50 is on record?
**A.** 3.32 µM (active)

**Q.** Which AC50 does the source give for COC(=O)c1c(C)cc(O)c(C)c1O here?
**A.** 1.29 µM (active)

**Q.** With CC1=NN(c2cc(S(=O)(=O)O)ccc2Cl)C(=O)C1N=Nc1ccccc1 (stereo unspecified) as the compound, how does the AC50 read?
**A.** 5.76 µM (active)

**Q.** Which AC50 does the source give for Oc1ccc(Cl)cc1Cc1cc(Cl)ccc1O here?
**A.** 0.129 µM (active)

**Q.** Which AC50 does the source give for CCCCC/C=C\C/C=C\CCCCCCCC(=O)OC here?
**A.** 9.84 µM (active)

**Q.** Which AC50 does the source give for CCCCC(CC)CCC(CC(C)C)OS(=O)(=O)O (stereo unspecified) here?
**A.** 0.382 µM (active)

**Q.** Which AC50 does the source give for CCCCCCCCCCOS(=O)(=O)O here?
**A.** 3.68 µM (active)

**Q.** Which AC50 does the source give for CCCCCCCCCCCCCOP(=O)(O)O here?
**A.** 0.78 µM (active)

**Q.** With CN(C)c1ccc(N=Nc2ccccc2C(=O)O)cc1 as the compound, how does the AC50 read?
**A.** 8.96 µM (active)
